# From the supplement of paper PMC11417369
# Over roughly 25,000 sequences, “ln(normalized median fluorescence intensity)” has its median near 7.1; the highest 2% begin near 10. The sample as a whole holds a higher share of the highest values than the screen did.
# Test system: PfSIP2 AP2 domain 1 (GST-tagged)
# Experiment: gcPBM binding intensity (ln(normalized median fluorescence intensity)); higher = stronger DNA binding
# Outline: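 Binding of GST-tagged P. falciparum DNA-binding domains, expressed in E. coli and used at about 25 μg on average, was carried out for 1 h in 1× PBS containing 1% milk, 0.2 mg/ml BSA, 0.5% salmon testes DNA and 0.03% Triton X-100. The target was an Agilent 4 × 180k array of primer-extended double-stranded 36-bp intergenic genomic probes plus negative controls, read with Alexa488 anti-GST antibody at 488 nm. Binding intensity is the highest Masliner-normalised natural-log median intensity across replicate spots of either probe orientation.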
row,Sequence,gcPBM binding intensity (ln)
1,TTAATAGGTCGAAGTAGTACATAAAAATATATATAT [XGTACX_site5960],8.1
2,GCAGCAGCATTTTCAGTGCATTATTATATTGTTCAT [GTGCAC_site9926],7.98
3,AACATACCCATATACACACACACATAAATACAGATA [CACACA_site4744],7.3
4,ACATATGGCACATATGTACACACGTATAGATAATAT [CACACA_site2024],7.19
5,ATTATTTTTCTATGTGTGCACGTGTGGAATGTGTCT [GTGCAC_site9507],10.3
6,TTTTGAAGTAACAAATAAATAAATAAATATATAAAA [GTGCAC_negctrl_site517],6.92
7,ATATGTATGTATTTATTATTGTGCATTGTATTTATA [CACACA_negctrl_site664],7.44
8,TTTTTTTTTTTTTTTTTTGGTGAGAGAAGAAAATTC [CACACA_negctrl_site950],7.02
9,AGTAGGCATATTGGTTGTACAAAAAAATTATGCACC [XGTACX_site8925],10.3
10,AATATTACAATTTGGTGTACAGGTGCACATGCCTCA [XGTACX_site1730],11.5
11,TATATATATAGAAATGCATGTTAATAAAAGTTATAA [TGCATGCA_site947],8.13
12,TACAAACACCCATATACACACAAAAAAAAAATAAAA [CACACA_site5421],7.05
13,TTGGGTGCATATATTTGTACACATTATTTCTATTTT [XGTACX_site3688],12
14,AATATATAAACACGTACACACACATATATGTATATA [CACACA_site9168],7.39
15,TTATTTTTAATATCGGTGCAACAAAAAGGAAAAGAT [GTGCAC_site9482],9.64
16,ATTTTTTTTTTTTTATGTACATATAGGTGCAAATCA [XGTACX_site6748],11.4
17,AATATTTTTCAATTTCATGTGCATTCATTGAAGTTA [CACACA_negctrl_site1232],7.34
18,AATATTTGCCTATGTTGTACTGACATTTTTTTAAGT [XGTACX_site6836],7.06
19,AATCAAAATTAATTAACACACAATTTTAATATTCTT [CACACA_site2063],6.79
20,TGAATATTCATATGCACACAAATTAATATACATAAT [CACACA_site442],7.03
21,ATATTTTATAATTTTACACACCATATAAAATAATTC [CACACA_site2797],7.16
22,TTCTTTTCTCTTTTAATCATATTATATAAATGAATA [CACACA_negctrl_site820],7.29
23,TGAAGGTCAGTTCACAGTACCCAGTAACTCTACGGA [XGTACX_site2554],6.62

row,Sequence,gcPBM binding intensity (ln)
1,GATTGATTATATGTGTGTACTTATATGTTAAAAAAA [XGTACX_site4784],7.29
2,ATATTAAAATTTTAATGTACATGCGTATGTAGGAAT [XGTACX_site1673],7.39
3,CCTTTTTCTAATGGATGTACTTATTATATACATTAT [XGTACX_site281],7.14
4,TACACATTATGTATCATACACACAAATAAATATATA [CACACA_site608],7.1
5,ATATAATCTGAGTGCACACAAATAAATAAACATACA [CACACA_site422],10.4
6,TATATAATATAATTGACATGCAACCATTTTCGTGAA [TGCATGCA_site458],6.84
7,TTATACAGGACAATAGTGCACATAAATATATGTATA,10.6
8,CACCCTTTGTTTTAGAGTACATATGTATATACGTAA [XGTACX_site7964],7.53
9,AATAGAACAAATAAAACACACACATATATATATATA [CACACA_site8893],9.42
10,AGCACACGCAGACACACACACACACGCACACGCACA [CACACA_site6306],8.43
11,ATTGTAAGGAAACACACACACATATATATGTATATA [CACACA_site676],7.07
12,TTTTTTATGCTAACTTCTTTTTCCTTATAAAATTGG [TGCATGCA_negctrl_site598],7.06
13,AATGGGATCATGGTATGTACTTACACAAATGAATTA [XGTACX_site5389],6.82
14,TATTGTATCCTTAATGCATGCACCAAATAAAAAAAG [TGCATGCA_site541],11.1
15,ATATAGTATTAATTTGCATGTCATGTATTAGGTCGA [TGCATGCA_site540],6.73
16,AGCAAGACGGGGTGCACACAAACTAATATGCCGAAT [CACACA_site159],12.1
17,GAAAAATTTAATTATTGTACGTTTCATCTATATTTA [XGTACX_site414],6.91
18,ATATAAATATAGTGTGCACACACATAATATATATAT [CACACA_site8713],8.66
19,TATATTATATATATACTGCACTGTTTTACAAAATTA,8.44
20,TACAAATATATATGCACACACATATACATACATATA [CACACA_site2182],7.31
21,ATTTTTTTTTTTTTTTTTTGGTTTTCTTTAGGAGTT [CACACA_negctrl_site1258],6.9
22,ATAAATAAAACAACAGTGCAATAAAATTAGTTGAGG,7.5
23,TTACTATGTAAACACACATGCAATATATGTTAAGCC [TGCATGCA_site253],6.91

row,Sequence,gcPBM binding intensity (ln)
1,AACAAGTTGCATGGTGCACACATGTATATATATCTA [CACACA_site2548],11.6
2,CTATTTAAAATTTGAACACACATTATTTATTTTAAA [CACACA_site3114],6.9
3,AAGTATTATTTTTATGCATGTGAAGTGCAAAATAAA [TGCATGCA_site198],9.56
4,TATTATATATTAAATGCATGTAAAAATAATATTAAA [TGCATGCA_site643],7.02
5,CACACCCACCAACACACACACACACCCACCCATATA [CACACA_site366],7.11
6,TGAATAATCAATAGTACACACATATAAATATATATA [CACACA_site2813],7.28
7,TTAAATAAAAGGTTTAGTACTTAAAATAAGAAATGA [XGTACX_site6341],6.91
8,TAAATTTTTAAATACACACATACACCCATACAGACA [CACACA_site548],7.51
9,TAAATGTTTCTCAAAAGTACACATGTGATATTTCTT [XGTACX_site2065],6.84
10,CTCATTTTGTTAATGGTGCAAAAAAAAAAAAAAAAA,11
11,TCCTTATTTATATAATGTACTTTTTTTTTTCATTTT [XGTACX_site4275],6.92
12,TCTTTAAAAAAAAAAAAAAAAAATTCCAAATAAATA [TGCATGCA_negctrl_site538],6.72
13,ACATGAATATATACACGTACATATATACATATATAT [XGTACX_site5872],7.42
14,AATATTTTTTTTTAAACATGCATATTTGCATTACCC [TGCATGCA_site437],6.99
15,TTTTTTTTTTTTTGGTGTACCATAGGTAAAATGATT [XGTACX_site8020],7.2
16,ATATTTATTTTATAAAGTACTAAAAAATATATTATA [XGTACX_site8522],6.9
17,TGTGCCCAAAATTATGCACACACCTAAAATTAATTT [CACACA_site2914],7.79
18,AATATATGCTTTCGTTATATTAAATTCAATTTAATG [GTGCAC_negctrl_site76],6.95
19,TTTTTATTAATAGATATAAATATATAATATGAATGT [TGCATGCA_negctrl_site309],7.04
20,AAAAAAAAAAAAGAAACACACACATTTGTATATAAT [CACACA_site8648],6.93
21,CACCCCCACAGACACACACACACACCGATATATATA [CACACA_site8010],7.89
22,AACAAAGAAAATACATGTACAAAAAATATTAACGAA [XGTACX_site287],7.22
23,AAAATTAACGAGTGCACACATATTTAGATAAAATAC [CACACA_site2936],11.2

row,Sequence,gcPBM binding intensity (ln)
1,TGTGTTCATATATGCACACGCATATATATTATTGTT [CACACA_site3822],7.02
2,AATATATGGTTTCATGATATTAAATTCAAAATAATG [CACACA_negctrl_site318],6.75
3,TATATATGCATTAAAGTGTTTTTTTTTTTTTTTTTT [CACACA_negctrl_site1353],7.72
4,ATAAATAATAAAAAATGTACACATATAAATATAAAG [XGTACX_site727],7.11
5,TTTTTATTTTTTTATTTCTTATCAAATAAAATATAT [XGTACX_negctrl_site537],6.84
6,AATTAAAAAATTATCACACATATATATATATATATA [CACACA_site5789],9.53
7,TATGAGAAAAAAAGTACATGCACAAAATGTATATGT [TGCATGCA_site789],7.3
8,TATGAATGGTTAAGTACACACATATTAAGATATGTA [CACACA_site5852],6.99
9,AATTTAATATAATGCACACATAAAAAAAAATTCAAA [CACACA_site2062],7.16
10,TATAAGAGGATATATACACACAAAAATATGTACAGT [CACACA_site6885],7.07
11,ATTAATTTTATATATGCACACAAAATATGTTCATAT [CACACA_site9350],7.13
12,TATTTATAAATATGTGTGCACAATTTATTTTATAAT,9.67
13,GGACATTTTTATAAGGTGCACGGTTTTGATATTACT [GTGCAC_site9892],11.1
14,TGCGGAAATAAGTGCACACATAGATATATGTATTTT [CACACA_site3689],10.8
15,ATATATTTATAATAGGTGCATATGTTTTATTTTTCC [GTGCAC_site9849],10.2
16,TTTTTTTTTTTTTTTTGTCCGTACTGCTTTGTGTTT [XGTACX_site3687],6.99
17,AATACGGCAAACATTAAAAAATATAATAACAATAAA [CACACA_negctrl_site868],6.96
18,TTTTTTGTTTGAATGGTGCATTTTGTAATTATATTT,10.6
19,TATATACACATTTTTATACACACTTGTTTTATAAAA [CACACA_site8139],7.16
20,AAATAATAAAGTATAACACACATATTTATTTATATA [CACACA_site7822],6.73
21,GTCTATATATTTTAGGTGCAACGTAAATGTAAAAAT,10.7
